Giardia killer = kills Giardia lamblia. 340,000 compounds, 0.15% hits. AID 540267. Giardia lamblia trophozoite viability. activity change, % at 7.66 µM, hits read low; in the data active = activity change below about -80%; inconclusive = between about -30% and that limit;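 note: parasites exposed to compound for two days anaerobically before the ATP read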
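Giardia lamblia trophozoites (100 cells/well) were incubated with compounds for 48 h at 37 deg C under anaerobic conditions. Viability was read as ATP content by one-step luminescence after 15-30 min at room temperature.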
ELG1 DNA repair = inhibitors of ELG1-dependent DNA repair in HEK293T cells; HEK293T ELG1-luciferase reporter, luminescence, 16 h; DNA damage induced by 5-fluorouridine; Potency, µM (series often up to 46.1 µM), for inactives: at the top dose activity change, negative = inhibition, hits mostly inhibitors; 330,000 compounds, 2.3% hits; AID 504467; note: potency is the fitted concentration of half-maximal effect; nearly all actives have a fitted effect of over 55% in size
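Overnight (16 hr) co-exposure of 2,000 cells/well to 5-fluorouridine and compound at 37 °C preceded detection. Luciferase was quantified via ONE-Glo luminescence; loss of signal denotes inhibition.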
IL-1B inflam inh = inhibitors of inflammasome signaling (IL-1 beta secretion) | THP-1 LPS/ATP IL-1B secretion, AlphaLISA, 16 h; hits give low values | activity change, % at 57.5 µM | 360,000 compounds, 4.7% hits; in the data active = activity change below about -50%; inconclusive = mostly about -30% to -49%
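Secreted IL-1B measured by AlphaLISA bead assay after 16 h compound exposure of THP-1 cells; compounds (final up to 57.5 uM) added 1 h before LPS (250 ng/mL) and ATP (1.25 mM) stimulation; lower signal means less secretion.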
TDP1 block = blocks human tyrosyl-DNA phosphodiesterase 1; Q9NUW8; recombinant TDP1, AlphaScreen DNA substrate cleavage; Potency, µM (top dose mostly 130 µM), inactives show top-dose activity change, negative = inhibition, usual class: inhibitors; 350,000 compounds, 0.28% hits; note: potency is the fitted concentration of half-maximal effect; nearly all actives have a fitted effect of over 40% in size
Target sequence (Q9NUW8 whole entry, looked up): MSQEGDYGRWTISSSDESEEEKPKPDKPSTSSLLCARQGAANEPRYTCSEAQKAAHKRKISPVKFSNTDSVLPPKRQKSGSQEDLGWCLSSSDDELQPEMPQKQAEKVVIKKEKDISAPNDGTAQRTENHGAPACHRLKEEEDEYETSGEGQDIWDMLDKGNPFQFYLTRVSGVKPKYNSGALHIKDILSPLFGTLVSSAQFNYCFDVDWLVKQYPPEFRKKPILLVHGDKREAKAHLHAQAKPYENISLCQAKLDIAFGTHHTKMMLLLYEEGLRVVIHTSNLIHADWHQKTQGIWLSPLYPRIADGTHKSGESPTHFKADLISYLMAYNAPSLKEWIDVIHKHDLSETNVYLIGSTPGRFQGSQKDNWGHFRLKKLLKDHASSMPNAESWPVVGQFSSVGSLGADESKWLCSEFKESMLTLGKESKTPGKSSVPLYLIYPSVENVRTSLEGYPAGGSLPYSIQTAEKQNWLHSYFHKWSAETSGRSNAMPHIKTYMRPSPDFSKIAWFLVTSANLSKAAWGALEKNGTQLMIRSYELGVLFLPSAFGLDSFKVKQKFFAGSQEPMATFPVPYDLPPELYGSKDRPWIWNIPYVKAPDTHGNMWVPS
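Recombinant human Tdp1 (E. coli-expressed, 1 nM final) preincubated with compounds 15 min at room temperature, then 5'-biotin/3'-phosphotyrosine-FITC DNA substrate (15 nM final) added for 5 min. AlphaScreen beads (10 ug/ml final) added 10 min; cleavage lowers signal.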
DT40 TDP1 no CPT = qHTS for Inhibitors of human tyrosyl-DNA phosphodiesterase 1 (TDP1): qHTS in cells in absence of CPT | Potency, µM (top dose mostly 46.2 µM), without a hit: top-dose activity change, negative = growth inhibition, usual class: inhibitors | DT40 Tdp1-/- hTDP1 cells, no CPT, ATP luminescence, 48 h | 420,000 compounds, 15% hits; note: potency is the fitted concentration of half-maximal effect; nearly all actives have a fitted effect of over 55% in size
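Compound effects on proliferation are scored in DT40 Tdp1-/-;hTDP1 cells in the absence of CPT. ATP levels (CellTiter-Glo luminescence) are recorded after a ≥48 hr, 37 °C incubation.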
DT40 TDP1 CPT = growth inhibition of DT40 Tdp1-/-;hTDP1 cells with camptothecin (screen for TDP1 inhibitors) | chicken DT40 Tdp1-/-;hTDP1 cells + 20 nM CPT, ATP luminescence, 48 h | AID 686979 | Potency, µM (titrated, usually from 46.2 µM), for the others: top-dose activity change, negative = growth inhibition, most hits filed as inhibitors | 420,000 compounds, 12% hits; note: potency is the fitted concentration of half-maximal effect; nearly all actives have a fitted effect of over 55% in size
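Cell growth measured by CellTiter-Glo luminescence after a minimum 48 h, 37 C compound exposure with 20 nM CPT in Tdp1-knockout DT40 cells stably expressing hTDP1, seeded 400/well; qHTS titration format.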
Starred values were filed as active, the others as inactive; ! = not confirmed by another sample; [ ] = dose if it differs, or a comment. Rows were chosen to be rich in hits. Some 19% of all compounds tested hit in one or more screens of this group. Unless noted, calls come from the whole dose curve; as a rule, active = well fitted curve in the direction sought with a large enough effect; inconclusive = small, poorly fitted or top-dose-only effect, or another doubt; inactive = no such curve, though single readings can be large; an effect the other way counts as inactive or inconclusive. % is set by controls: 0 for no effect and ±100 for the full control effect.

Screening O=[N+]([O-])c1ccc(Cl)c(CN2CCCCCC2)c1 returned Giardia killer 17.9, ELG1 DNA repair 1.2%, IL-1B inflam inh -11.6, DT40 TDP1 no CPT -18.8% and DT40 TDP1 CPT -24.8%.
Cc1ccc(C)c(C(=O)CSc2nnnn2-c2cccnc2)c1 was read as Giardia killer 27.2, ELG1 DNA repair 14.0%, IL-1B inflam inh -7.3, TDP1 block 1.0%, DT40 TDP1 no CPT 16.4µM* and DT40 TDP1 CPT -10.0%.
For CCN(CC)CCCNC(=O)c1cn(CC)c2cc(N3CCN(C(=O)c4ccco4)CC3)c(F)cc2c1=O the results were Giardia killer 0.0, ELG1 DNA repair 1.4%, IL-1B inflam inh -5.3, TDP1 block 5.8%, DT40 TDP1 no CPT 0.4% and DT40 TDP1 CPT -17.9%.
`CC(NC(=O)Cn1cc(Br)c([N+](=O)[O-])n1)c1ccccc1` (centres undefined) gave Giardia killer inconclusive, ELG1 DNA repair 12.5%, IL-1B inflam inh 1.2, DT40 TDP1 no CPT inconclusive and DT40 TDP1 CPT -12.6%.
Screening O=C(CSc1nc2ccccc2c(=O)[nH]1)Nc1ccc(C(=O)O)cc1 returned Giardia killer -0.3, ELG1 DNA repair 21.6%, IL-1B inflam inh -5.2, TDP1 block 50.1µM*, DT40 TDP1 no CPT -3.1% and DT40 TDP1 CPT 3.9%.
Cc1ccc(-n2nnnc2SCC(=O)Nc2cccc(NC(=O)c3ccco3)c2)cc1C was read as Giardia killer 8.1, ELG1 DNA repair inconclusive, IL-1B inflam inh 146.3, TDP1 block -1.0%, DT40 TDP1 no CPT 16.4µM* and DT40 TDP1 CPT inconclusive.
For COc1ccc(-c2oc3ccc(C)cc3c(=O)c2O)cc1OC the results were TDP1 block 7.8%[56.1 µM], DT40 TDP1 no CPT inconclusive and DT40 TDP1 CPT 11.9µM*.
For CCOC(=O)c1ccc(Nc2cc(C)nc(C)c2C(=O)OCC)cc1 the results were Giardia killer 7.9, ELG1 DNA repair inconclusive, IL-1B inflam inh 24.6, TDP1 block 5.1%, DT40 TDP1 no CPT 18.4µM* and DT40 TDP1 CPT inconclusive.
CC1(C(=O)O)CCC(C(=O)Nc2ccc(F)cc2)C1(C)C (centres undefined) was read as Giardia killer -3.0, ELG1 DNA repair 5.8%, IL-1B inflam inh 1.1, DT40 TDP1 no CPT 3.5% and DT40 TDP1 CPT 0.2%.
COCCNC(=O)C1(C)CCCN(Cc2ccc(OCc3ccccc3)cc2)C1 (centres undefined) was read as IL-1B inflam inh -23.1, DT40 TDP1 no CPT 20.6µM* and DT40 TDP1 CPT 25.9µM*.
For CCOC(=O)c1ccc(NC(=O)c2c(C)[nH]c(C(=O)OCC)c2C)cc1 the results were Giardia killer 38.7, ELG1 DNA repair -19.2%, IL-1B inflam inh 0.0, TDP1 block 2.3%, DT40 TDP1 no CPT -14.1% and DT40 TDP1 CPT -9.0%.
Screening Cc1cc(NC(=O)CN2C(=O)NC3(CCCCCC3)C2=O)no1 returned Giardia killer 3.1, ELG1 DNA repair 6.8%, IL-1B inflam inh 32.4, TDP1 block -2.5%, DT40 TDP1 no CPT 9.3% and DT40 TDP1 CPT -16.5%.
`CCOC(=O)C1CCN(C(=O)c2cc3ccc4ccc(C)[nH]c4c3n2)CC1` gave TDP1 block 3.2%, DT40 TDP1 no CPT 20.6µM* and DT40 TDP1 CPT 18.4µM*.
`NC1=NC(=O)/C(=C/c2cccs2)S1` gave Giardia killer -0.5, ELG1 DNA repair 3.6%, IL-1B inflam inh -0.5, TDP1 block -5.8%, DT40 TDP1 no CPT -21.5% and DT40 TDP1 CPT -10.6%.
COCCCNC(=O)CCn1c(=O)c2ccccc2n(CC(=O)Nc2c(C)cc(C)cc2C)c1=O was read as TDP1 block -4.5%, DT40 TDP1 no CPT -11.4% and DT40 TDP1 CPT -9.1%.
COc1ccccc1N1CCN(C(=O)c2ccc3[nH]c(C)c(C)c3c2)CC1 was read as Giardia killer 20.0, ELG1 DNA repair inconclusive, IL-1B inflam inh 38.4, TDP1 block 7.8%, DT40 TDP1 no CPT 1.03µM* and DT40 TDP1 CPT 1.3µM*.
C=CCNc1nc(Cl)nc(Nc2ccc(OCC)cc2)n1 was read as Giardia killer -8.4, ELG1 DNA repair 8.8%, IL-1B inflam inh 4.5, TDP1 block 2.8%, DT40 TDP1 no CPT 4.2% and DT40 TDP1 CPT inconclusive.
For COc1cccc(NC(=O)N2CCN(c3nc(-c4cccc(OC)c4)cs3)CC2)c1 the results were Giardia killer 2.9, ELG1 DNA repair 14.6µM*, IL-1B inflam inh -16.1, DT40 TDP1 no CPT 5.17µM* and DT40 TDP1 CPT 5.17µM*.
CC(=O)c1nn(-c2ccccc2)cc1C(=O)c1ccc(C)cc1 was read as Giardia killer 3.6, IL-1B inflam inh -0.4, DT40 TDP1 no CPT 23.1µM* and DT40 TDP1 CPT inconclusive.
Screening Cc1ccsc1CN1CCc2nc(N3CCN(c4ccccc4F)CC3)ncc2C1 returned TDP1 block 3.8%, DT40 TDP1 no CPT inconclusive and DT40 TDP1 CPT inconclusive.
Oc1c(C(c2cccs2)N2CCN(c3ccccc3)CC2)ccc2cccnc12 (centres undefined) was read as TDP1 block -5.1%.
`Brc1c(OCCOCCn2cncn2)ccc2ccccc12` gave Giardia killer -1.9, ELG1 DNA repair inconclusive, IL-1B inflam inh -2.2, TDP1 block 5.6%, DT40 TDP1 no CPT 25.9µM* and DT40 TDP1 CPT inconclusive.
Cc1ccc(C(=O)NC(=S)N2CCN(C(=O)OC(C)(C)C)CC2)cc1Br was read as Giardia killer -2.4, ELG1 DNA repair inconclusive, IL-1B inflam inh 0.0, TDP1 block -2.5%, DT40 TDP1 no CPT 13µM* and DT40 TDP1 CPT 18.4µM*.
Cc1c(Cl)cccc1Nc1nn2c(=O)c3ccccc3nc2s1 was read as TDP1 block -9.3%, DT40 TDP1 no CPT inconclusive and DT40 TDP1 CPT inconclusive.
Screening Cc1sc2nc(CSCC(=O)Nc3ccccc3C#N)[nH]c(=O)c2c1C returned Giardia killer 4.0, ELG1 DNA repair inconclusive, IL-1B inflam inh 1.4, TDP1 block -2.6%, DT40 TDP1 no CPT 16.4µM* and DT40 TDP1 CPT inconclusive.

Screening results as filed in PubChem BioAssay.
